Laboratory results reported in PubChem BioAssay AID2112 (National Center for Advancing Translational Sciences (NCATS), 2009).
Among all 240,000 compounds or so, about 15 (0.006%) were called active. Only a sample is shown. A number with no mark means an inactive call. Calls come from the whole dose curve; as a rule, active = well fitted inhibition curve with a large enough effect; inconclusive = small, poorly fitted or top-dose-only effect, or effect the other way, or another doubt; inactive = no such curve, though single readings can be large or run the other way.

target: Lysosomal alpha-glucosidase (Homo sapiens) (UniProt P10253); test: qHTS Assay for Inhibitors and Activators of Human alpha-Glucosidase From Spleen Homogenate; conditions: 4-MU-alpha-glucoside fluorescence; series mostly up to 79.9 µM; activity change, negative = inhibition: at the top concentration;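 note: 0% = enzyme with vehicle and -100% = no enzyme basal signal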
Text: NIH Chemical Genomics Center [NCGC] NIH Molecular Libraries Probe Production Centers Network [MLPCN] MLPCN Grant: R03 MH084841-01 Assay Submitter (PI): Wei Zheng NCGC Assay Overview: Alpha-glucosidase is responsible for the hydrolysis of terminal, non-reducing 1,4-linked alpha-D-glucose residues, which releases alpha-D-glucose. It is a lysosomal hydrolase that is required for the degradation of a small percentage (1-3%) of cellular glycogen in humans. Deficiency of this enzyme results in glycogen-storage disease type II (GSDII), also referred to as Pompe disease, an autosomal recessive disorder. Structurally normal glycogen is accumulated in the lysosomes and cytoplasm in affected patients, primarily in muscle tissues. Excessive glycogen storage within lysosomes may interrupt normal functioning of other organelles and leads to cellular injury. In turn, this leads to enlargement and dysfunction of the entire organ involved (eg: cardiomyopathy and muscle weakness). It has been reported that the improper folding and trafficking of alpha-glucosidase resulting from genetic mutations may account for a significant number of Pompe patients. […] We optimized this alpha-glucosidase assay in 1536-well plate format for identification of novel small molecule inhibitors or activators with structures other than the sugar analogs in order to develop new pharmacological chaperones. In particular, this assay is directed towards discovering compounds active in a more natural setting, tissue homogenate, that may have been missed by screens of the purified enzyme under more stringent conditions.
NCGC Assay Protocol Summary: This is a fluorogenic enzyme assay with 4-methylumbelliferyl-alpha-D-glucopyranoside as the substrate and human spleen homogenate containing alpha-glucosidase as the enzyme preparation. Upon hydrolysis of this fluorogenic substrate, the resulting product, 4-methylumbelliferone (which excites at 365 nm and emits at 440 nm) can be detected by a fluorescence plate reader. Data were normalized to the controls for basal activity (without enzyme) and 100% activity (with enzyme). The AC50 values were determined from concentration-response data modeled with the standard Hill equation. Assay buffer: 50 mM citric acid (titrated with potassium phosphate to pH 5.0), 0.01% Tween-20 (pH 5.0 is an optimal condition for this enzyme assay) 1536-well assay protocol for the alpha-glucosidase from human spleen homogenate: (1) Add 2 ul/well spleen homogenate (1 ug) (2) Add 23 nL compounds in DMSO solution. The final titration was 0.5 nM to 58 uM. (3) Add 2 ul of substrate (1 mM final) (4) Incubate at 37 C for 40 min (5) Add 2 ul stop solution (1M NaOH and 1M Glycine mixture, pH 10) (6) Detect the assay plate in a ViewLux plate reader (PerkinElmer) with Ex=365 nm and Em=440nm. Keywords: Alpha-glucosidase, Pompe Disease, pharmacological chaperone, chaperone therapy, high throughput screening, alpha-glucosidase inhibitor, MLSMR, MLSCN, NIH Roadmap, qHTS and NCGC

Molecule | activity change, negative = inhibition | outcome
NC1CCN(O)C1=O (stereo unspecified) | -4.38% | 
CN1CCN2c3ccccc3Cc3ccccc3[C@@H]2C1 |  | inactive
C=C1CCN(C(CC(C)C)C(=O)N2CCOCC2)S(=O)(=O)c2ccccc21 (stereo unspecified) | -3.94% | 
CCN(CC)/[N+]([O-])=N/Oc1cc(O/[N+]([O-])=N/N2CCCC2CO)c([N+](=O)[O-])cc1[N+](=O)[O-] (stereo unspecified) | 13.4% | 
Cc1cccc([C@H]2[C@@H]3C=CC[C@@H](C)[C@@H]3C(=O)N2Cc2ccccc2)c1 | 5.28% [at 119 µM] | 
CCOC(=O)C1=C(C)c2ccccc2OC1C(=O)OCC (stereo unspecified) | -1.48% [at 119 µM] | 
O=C(O)CCn1c(O)c(C=C2N=c3ccccc3=N2)sc1=S | 5.64% | 
COc1cc(OC)c2c(c1C(CCN1CCCCC1)c1ccc(N(C)C)cc1)OC(=O)CC2c1ccc(N(C)C)cc1 (stereo unspecified) | -1.04% | 
O=C1CN(Cc2ccccc2)S(=O)(=O)c2ccccc21 | 4.09% | 
Cc1cc(=O)oc2cc(NC(=O)C3CC(=O)N(Cc4ccccc4)C3)ccc12 (stereo unspecified) | -3.26% | 
Cc1c(CN2CCC(CO)(CCOc3ccccc3)CC2)[nH]c2ccc(Cl)cc12 | -2.21% | 
CC(C)=CCN1CCC2(CCc3ccccc32)CC1 | 2.89% | 
CC(CNc1ccc([N+](=O)[O-])cc1)NC(=O)c1ccccc1Br (stereo unspecified) | -6.77% | 
CC1CCN(S(=O)(=O)c2ccc3ncn(CC(=O)N(C)C4CCCCC4)c(=O)c3c2)CC1 | -4.28% | 
OC(COCC1COc2ccccc2O1)CN1CCN(c2ccc(F)cc2)CC1 (stereo unspecified) | -10.7% | 
C=C(C)C(=O)c1ccc(F)cc1 | 6.52% | 
CC[C@H](C)[C@H](NC(=O)[C@@H](N)CCC(=O)O)C(=O)N[C@@H](CC(C)C)C(=O)N[C@@H](CC(=O)O)C(=O)N[C@H](C(=O)N1CCC[C@H]1C(=O)N[C@@H](CO)C(=O)N[C@H](C(=O)O)[C@@H](C)O)C(C)C | 5.13% | 
H-EHIPA-OH | 3.99% | 
O=C(NCCCCc1ccccc1)C1CC(c2ccc([N+](=O)[O-])cc2)=NO1 (stereo unspecified) | 3.76% | 
COc1ccccc1-c1nnc(NC(=O)c2ccc3ncsc3c2)o1 | 2.72% | 
CN1CCN(c2cc3c(cc2F)c(=O)c(C(=O)O)cn3CCF)CC1 | 2.34% | 
CCOC(OCC)OCC | -1.22% | 
Oc1ccc(-c2c(-c3ccccc3)nn3c(C(F)(F)F)cc(C(F)(F)F)nc23)cc1 | 3.91% | 
O=C(NCCCNc1ccc([N+](=O)[O-])cc1Cl)c1ccccc1F | -9.07% | 
COCCCNC(=S)N1CCCC(c2nc3cc(C)c(C)cc3[nH]2)C1 (stereo unspecified) | -4.36% | 
Brc1ccc2ncnc(NCc3cccnc3)c2c1 | 7.88% | 

Molecule | activity change, negative = inhibition | outcome
CCCC1=Nc2cc(C(=O)NCc3ccco3)ccc2Sc2ccccc21 | -5.63% | 
CCOC(=O)c1c(C)n(C)c2ccc(OC)c(NS(=O)(=O)CC)c12 | -20% | 
C/C=C(\C)C(=O)NCCN1C2=NC[C@H](Cc3ccc(O)cc3)N2C[C@@H]1Cc1ccc(OC)cc1 | 2.08% | 
COc1ccc(C2=Nn3c(nnc3-c3ccccc3O)SC2)cc1 | -1.69% | 
Cn1ccc(=NC=C(C#N)C#N)c2ccccc21 | -4.74% | 
COc1ccc(C2=NN(C(=O)c3cccnc3)C(c3ccccc3)C2)cc1 (stereo unspecified) | -4.5% | 
Cc1cc(N(C)C)nc(Cl)n1 | 2.22% | 
O=C(CSc1cccc[n+]1[O-])c1ccc(-c2ccccc2)cc1 | -7.13% | 
COc1cccc(CC2(CO)CCN(Cc3cnc(-c4cccc(C)c4)nc3)CC2)c1 | 3.73% | 
O=C(Nc1ccccc1F)c1ccccc1-c1ccc(C(F)(F)F)cc1 | -4.73% | 
O=[N+]([O-])c1ccccc1SNc1ccccn1 | 0.477% | 
N#Cc1cccc(CS(=O)(=O)c2nnnn2-c2cc(C(F)(F)F)cc(C(F)(F)F)c2)c1 | 2.12% | 
FC(F)(F)c1cccc(-c2cc3ccccc3nc2N2CCCC2)c1 | -3.49% | 
O=C(Nc1ccc(Cl)cc1)/C(=C1\CCCN1)[N+](=O)[O-] | 0.902% | 
Cc1noc(C)c1-c1ccc2ncnc(NCc3ccc4[nH]ccc4c3)c2c1 | 10.6% | 
COc1ccc(Cl)cc1NC(=O)COC(=O)C(CC(C)C)N1C(=O)C2CC=CCC2C1=O (stereo unspecified) | 1.56% | 
O=C(CCl)Nc1cccc(CP(=O)(c2ccccc2)c2ccccc2)c1 | 5.31% | 
Cc1ccc(CNC(=O)C2(C(F)(F)F)C/C(=C\Cc3ccccc3)CCCO2)o1 (stereo unspecified) | 0.641% | 
CCCN1CCC(=O)N(C(CSc2ccc(C)cc2)Cc2ccccc2)CC1 (stereo unspecified) | -7.66% | 
COC(=O)Cn1cc(/C=C/[N+](=O)[O-])c2ccccc21 | 3.39% | 
O=C(NCc1ccccn1)[C@]1(C(F)(F)F)C[C@H](CCc2ccccc2)CCCO1 | -5.69% | 
CC(C)[C@@H]1NC(=O)[C@H](Cc2ccccc2)NC(=O)[C@@H](CC(=O)O)NC(=O)CNC(=O)[C@H](CCCNC(=N)N)NC1=O | 5.67% | 
COC(=O)[C@@]1(Cc2ccc(OC)cc2)[C@H]2c3cc(C(=O)N4CCCC4)n(Cc4ccc(OC(F)(F)F)cc4)c3C[C@H]2CN1C(=O)c1ccccc1 | 6.25% | 
COc1ccc(C2/C=C\CN(Cc3ccco3)C(C)C(=O)N2Cc2ccc(F)cc2)cc1 (stereo unspecified) | 2.13% | 
COc1cc2c(cc1OC)C(/C=C/c1ccco1)=NCC2 | 1.23% | 
